# Laboratory results reported in the supplement of paper PMC7411054.
# Counter-ions that a name gives are not always drawn.
# Tested on: A549-GM130-SQSTM1
# Test: lowest phenotypically active concentration; higher = less potent
# Conditions: treatment time: 24 h
# Outline: (§1)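 Two criteria together defined phenotypic activity: deviation and reproducibility. Deviation meant ≥3 of 4 wells beyond the 95th percentile of Euclidean distances in solvent control wells, and reproducibility meant a median replicate Pearson correlation above the 95th percentile of non-replicates. Wells had been treated for 24 h at 0.3, 1, 3 or 9 µM in fifteen gene-edited A549, HepG2 and WPMY1 reporter lines before live imaging.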
row,SMILES,lowest phenotypically active concentration
1,CC(C)(C)c1ccc2cc(C#N)c(C#N)cc2c1,3 µM
2,C[C@H]1Oc2cc(cnc2N)-c2c(nn(C)c2C#N)CN(C)C(=O)c2ccc(F)cc21,1 µM
3,CC(C)OC(=O)c1cc2c(OCC(O)CNC(C)(C)C)cccc2[nH]1 (stereo not given),9 µM
4,COc1ccccc1OCCNCC(O)COc1cccc2[nH]c3ccccc3c12 (stereo not given) [Carvedilol],9 µM
5,CCCCOc1cc(C(=O)NCCN(CC)CC)c2ccccc2n1 [cinchocaine],9 µM
6,O=S(=O)(c1cccc2cnccc12)N1CCCNCC1 [fasudil],9 µM
7,Clc1ccccc1C(c1ccccc1)(c1ccccc1)n1ccnc1 [Clotrimazole],9 µM
8,CSc1ccc2c(c1)N(CCC1CCCCN1C)c1ccccc1S2 (stereo not given) [thioridazine],3 µM
9,CCCNCC(O)COc1ccccc1C(=O)CCc1ccccc1 (stereo not given) [propafenone],9 µM
10,O=C(O)[C@@H]1[C@H]2C[C@H]3c4[nH]c5ccccc5c4CCN3C[C@@H]2CC[C@@H]1O [Yohimbinic acid monohydrate],3 µM
11,COc1cc(N2CCC(N)CC2)ccc1Nc1ncc(Cl)c(-c2c[nH]c3ccccc23)n1,≤ 0.3 µM
12,COc1cc2ncnc(Nc3ccc(Cl)cc3F)c2cc1OC,3 µM
13,Cc1noc(C)c1-c1ccc2c(c1)nc(CCc1ccc(OCCCN(C)C)cc1)n2CCN1CCOCC1,3 µM
14,Cc1ccc(NC(=O)c2cccc(N(C)C)c2)cc1NC(=O)c1ccc(O)cc1,3 µM
15,Cc1cc(Nc2ccc(NC(=O)c3ccc(Nc4ccnc5ccccc45)cc3)cc2)nc(N)n1,1 µM
16,Cc1ccc(NC2=CC(=O)c3sc(C)nc3C2=O)cc1 [Ryuvidine],9 µM
17,C[C@]1(O)C[C@@H](c2nc(-c3ccc4ccc(-c5ccccc5)nc4c3)c3c(N)nccn32)C1 [linsitinib],≤ 0.3 µM
18,COc1cc2c(cc1OCCCN1CCCC1)N=C(N)C21CCC1,9 µM
19,O=C(O)C[C@H](O)C[C@H](O)/C=C/c1c(C2CC2)nc2ccccc2c1-c1ccc(F)cc1 [Pitavastatin calcium],9 µM
20,CC#CC(=O)N1CCC[C@H]1c1nc(-c2ccc(C(=O)Nc3ccccn3)cc2)c2c(N)nccn12 [acalabrutinib],9 µM
21,NC(=O)c1cccc(-c2cc(Nc3ccc(OC(F)(F)F)cc3)ncn2)c1,9 µM
22,CN1[C@@H]2CC[C@H]1C[C@@H](OC(c1ccccc1)c1ccccc1)C2 [benztropine],9 µM
23,NS(=O)(=O)c1nn2cc(-c3ccccc3)nc2s1,9 µM

# Tested on: A549-TP53BP1-CLTA
# Test: as above
# Conditions: treatment time: 24 h
# Outline: as §1
row,SMILES,lowest phenotypically active concentration
1,CC/C(=C(\CC)c1ccc(O)c(CN(CC)CC)c1)c1ccc(O)c(CN(CC)CC)c1,1 µM
2,CNCCC(Oc1ccc(C(F)(F)F)cc1)c1ccccc1 (stereo not given) [fluoxetine],9 µM
3,Cn1cc(C2=C(c3ccc(Cl)cc3Cl)C(=O)NC2=O)c2ccccc21,≤ 0.3 µM
4,CC(C)COCC(CN(Cc1ccccc1)c1ccccc1)N1CCCC1 (stereo not given) [bepridil],9 µM
5,COc1cc(OC)c2cc(-c3ccncc3)cnc2c1 [DMPQ dihydrochloride],9 µM
6,O=C(NOCC1CC1)c1ccc(F)c(F)c1Nc1ccc(I)cc1Cl,≤ 0.3 µM
7,COc1ccc(CCNCc2ccc(OCc3ccc(Cl)nc3)c(OC)c2)cc1OC [SBE 13 hydrochloride],9 µM
8,N#C/C(=C(/N)Sc1ccc(N)cc1)c1ccccc1C(F)(F)F,1 µM
9,Cc1noc(C)c1Cn1cc(C#N)c2cc(Oc3ccc(NC(=O)[C@@H]4CCCN4)cc3)ccc21,9 µM
10,CCCS(=O)(=O)Nc1ccc(F)c(C(=O)c2c[nH]c3ncc(Cl)cc23)c1F,1 µM
11,COc1c(C=O)c(O)cc2c1C(=O)c1ccccc1C2=O [Damnacanthal],3 µM
12,COc1ccc(CNC(=O)Nc2ncc([N+](=O)[O-])s2)cc1,9 µM
13,C[C@H]1Oc2cc(cnc2N)-c2c(nn(C)c2C#N)CN(C)C(=O)c2ccc(F)cc21,3 µM
14,CC(C)OC(=O)c1cc2c(OCC(O)CNC(C)(C)C)cccc2[nH]1 (stereo not given),9 µM
15,COc1ccccc1OCCNCC(O)COc1cccc2[nH]c3ccccc3c12 (stereo not given) [Carvedilol],9 µM
16,CCCCOc1cc(C(=O)NCCN(CC)CC)c2ccccc2n1 [cinchocaine],9 µM

row,SMILES,lowest phenotypically active concentration
1,O=S(=O)(c1cccc2cnccc12)N1CCCNCC1 [fasudil],9 µM
2,Clc1ccccc1C(c1ccccc1)(c1ccccc1)n1ccnc1 [Clotrimazole],9 µM
3,CSc1ccc2c(c1)N(CCC1CCCCN1C)c1ccccc1S2 (stereo not given) [thioridazine],9 µM
4,CCCNCC(O)COc1ccccc1C(=O)CCc1ccccc1 (stereo not given) [propafenone],9 µM
5,O=C(O)[C@@H]1[C@H]2C[C@H]3c4[nH]c5ccccc5c4CCN3C[C@@H]2CC[C@@H]1O [Yohimbinic acid monohydrate],9 µM
6,COc1cc(N2CCC(N)CC2)ccc1Nc1ncc(Cl)c(-c2c[nH]c3ccccc23)n1,3 µM
7,COc1cc2ncnc(Nc3ccc(Cl)cc3F)c2cc1OC,3 µM
8,Cc1noc(C)c1-c1ccc2c(c1)nc(CCc1ccc(OCCCN(C)C)cc1)n2CCN1CCOCC1,9 µM
9,Cc1ccc(NC(=O)c2cccc(N(C)C)c2)cc1NC(=O)c1ccc(O)cc1,3 µM
10,Cc1cc(Nc2ccc(NC(=O)c3ccc(Nc4ccnc5ccccc45)cc3)cc2)nc(N)n1,9 µM
11,Cc1ccc(NC2=CC(=O)c3sc(C)nc3C2=O)cc1 [Ryuvidine],1 µM
12,C[C@]1(O)C[C@@H](c2nc(-c3ccc4ccc(-c5ccccc5)nc4c3)c3c(N)nccn32)C1 [linsitinib],9 µM
13,O=C(O)C[C@H](O)C[C@H](O)/C=C/c1c(C2CC2)nc2ccccc2c1-c1ccc(F)cc1 [Pitavastatin calcium],9 µM
14,NC(=O)c1cccc(-c2cc(Nc3ccc(OC(F)(F)F)cc3)ncn2)c1,9 µM
15,CN1[C@@H]2CC[C@H]1C[C@@H](OC(c1ccccc1)c1ccccc1)C2 [benztropine],9 µM
16,NS(=O)(=O)c1nn2cc(-c3ccccc3)nc2s1,9 µM
